Data from the supplement of paper PMC12340641.

Columns and labels:
[1] = molecular target: IKZF1 (dCK*-IKZF1 fusion in HEK293FT) (UniProt Q13422); experiment: inhibition of IKZF1 HTRF signal (DMSO = 0%, pomalidomide 10 uM = 100%); higher = lower IKZF1 protein level; details: compound concentration: 5 uM, overnight (~20 h)
Outline: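 Values are percent inhibition of IKZF1 signal, normalised plate by plate against vehicle and a reference degrader. HEK293FT cells stably expressing an IKZF1 fusion were seeded at 2000 per well in 384-well plates and exposed to 5 μM compound in single wells overnight at 37 °C. After 30 min lysis at room temperature, lysates were incubated overnight with a commercial HTRF total-IKZF1 antibody kit, and the background-subtracted 665/620 nm time-resolved FRET ratio was read. On each plate, vehicle was set at 0% and the reference degrader at 100%.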

HEK293FT dCK*-only = experiment: relative growth in counter assay (no AraC = 100%, AraC + DMSO = 0%); higher = more growth rescue independent of IKZF1; details: compound concentration: 5 uM; AraC concentration: 0.3 uM; overnight pretreatment + 4 days AraC
Outline: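 This counter assay used HEK293FT cells expressing only an engineered kinase construct, seeded at 300 per well in 384-well plates. Compound was added at 5 μM 2 h after seeding, and after overnight at 37 °C the cells received a nucleoside suicide substrate at 0.3 μM plus medium for 4 days. On day 5, nuclei stained with Hoechst 33342 were counted by imaging, and relative growth was normalised per plate; wells without suicide substrate were set at 100% and wells with substrate plus vehicle at 0%.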

HEK293FT dCK*-IKZF1 = experiment: relative growth recovery (pomalidomide 10 uM = 100%, DMSO = 0%); higher = more growth rescue (IKZF1 fusion degradation); details: compound concentration: 5 uM; AraC concentration: 0.3 uM; overnight pretreatment + 4 days AraC
Outline: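 On day 5, whole-well imaging was used to count Hoechst 33342-stained nuclei of HEK293FT cells stably carrying a deoxycytidine kinase–IKZF1 fusion. These cells had received 5 μM compound 2 h after seeding, followed after overnight at 37 °C by a nucleoside suicide substrate at 0.3 μM plus medium for 4 days. Growth recovery was normalised on each plate against a reference degrader and vehicle, which defined 100% and 0%, and values are duplicate means from separate days.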

Sequence of IKZF1 (dCK*-IKZF1 fusion in HEK293FT) (Q13422 whole entry, looked up, the tested form may be a part): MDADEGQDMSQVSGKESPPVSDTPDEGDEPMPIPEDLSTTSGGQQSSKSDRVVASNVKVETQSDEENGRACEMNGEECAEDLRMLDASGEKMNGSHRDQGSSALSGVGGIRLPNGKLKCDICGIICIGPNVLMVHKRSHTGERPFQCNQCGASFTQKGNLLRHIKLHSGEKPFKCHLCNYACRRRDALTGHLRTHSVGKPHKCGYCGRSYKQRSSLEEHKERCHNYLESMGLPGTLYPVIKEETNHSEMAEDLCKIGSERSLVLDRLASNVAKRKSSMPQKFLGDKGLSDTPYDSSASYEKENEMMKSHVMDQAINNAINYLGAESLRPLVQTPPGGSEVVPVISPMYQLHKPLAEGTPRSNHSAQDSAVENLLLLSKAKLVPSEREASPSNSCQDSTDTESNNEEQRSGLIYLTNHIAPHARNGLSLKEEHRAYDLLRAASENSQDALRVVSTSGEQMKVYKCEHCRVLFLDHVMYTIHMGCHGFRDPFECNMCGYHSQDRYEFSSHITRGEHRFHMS

Row | Structure (SMILES) | inhibition of IKZF1 HTRF signal [1] | relative growth in counter assay (HEK293FT dCK*-only) | relative growth recovery (HEK293FT dCK*-IKZF1)
1 | COc1cc([C@@H]2c3cc4c(cc3[C@@H](O[C@@H]3O[C@@H]5CO[C@@H](C)O[C@H]5[C@H](O)[C@H]3O)[C@H]3COC(=O)C23)OCO4)cc(OC)c1O (stereo partly specified) [Etoposide] | -10.2% | -34.7% | -12.9%
2 | O=c1c(-c2ccccc2)c1-c1ccccc1 [diphencyprone] | -25.4% | -31.8% | -11.2%
3 | CC(=C\c1ccc(Cl)cc1)/C(C)=N/O | -25.6% | -1.62% | -3.61%
4 | O=C(Nc1ccc(C(O)(C(F)(F)F)C(F)(F)F)cc1)c1ccc(C(F)(F)F)cc1 | -28.5% | 49.3% | 53.1%
5 | Cc1ccccc1/N=N/c1ccc(NC(=O)c2ccnn2C)c(C)c1 | -27% | -9.17% | -0.005%
6 | CCOC(=O)c1ccc(N)cc1 | 16.4% | -10.5% | -2.68%
7 | CC(C)(C)CC(C)(C)c1ccc(OCCOCC[N+](C)(C)Cc2ccccc2)cc1 | 16% | -7.09% | -0.695%
8 | C/C=C(/C(=C/C)c1ccc(O)cc1)c1ccc(O)cc1 [dienestrol] | -24% | -2.14% | -1.6%
9 | O=C(Nc1cccc(C(F)(F)F)c1)Nc1ccc(Br)cc1-c1nnn[nH]1 | -23.4% | -0.22% | -2.33%
10 | CCN(c1ccccc1)c1cc(NC)[n+](C)c(C)n1 | 26.3% | 3.09% | -0.645%
11 | Cn1c(NCCN(CCO)CCCc2ccc([N+](=O)[O-])cc2)cc(=O)n(C)c1=O [nifekalant] | -33.5% | -3.87% | 3.56%
12 | CCOC(=O)Nc1ccc2c(c1)N(C(=O)CCN1CCOCC1)c1ccccc1S2 [moracizine] | -24.3% | -9.21% | -0.545%
